Data: PubChem BioAssay (EPA / NIEHS)
Where “and” joins values, the source holds several entries; their conditions need not be identical. Equal values may be shown once. Some compounds were tested as several samples or in several runs, with calls that do not always agree. Calls of active or inactive are those of the source. How the source made its calls: active means hit-call score of the fitted dose curve at least 0.9, where 1 is the maximum; inactive means score below 0.9.

Each compound was assayed on Interleukin-8 (IL8), CXCL8 (gene 3576) (assay: BSK_LPS_IL8: BioMAP Diversity Plus: LPS Assay for Interleukin-8 (IL8) Biomarker Activity (AID 2283078)). Conditions: primary human HUVEC with PBMC; actives raise or lower the signal.
Procedure: BSK_LPS is a cell-based, multiplexed-readout assay that uses umbilical vein endothelium and peripheral blood mononuclear cells, a human vascular primary cell co-culture, with measurements taken at 24 hours after chemical dosing in a 96-well plate.BSK_LPS_IL8 is an assay component measured in the BSK_LPS assay. It measures IL-8 antibody related to regulation of gene expression using ELISA technology.Data from the assay component BSK_LPS_IL8 was analyzed into 1 assay endpoint. This assay endpoint, BSK_LPS_IL8, was analyzed with bidirectional fitting relative to DMSO as the negative control and baseline of activity. Using a type of binding reporter, gain or loss-of-signal activity can be used to understand changes in the signaling as they relate to the gene CXCL8. Furthermore, this assay endpoint can be referred to as a primary readout, because this assay has produced multiple assay endpoints where this one serves a signaling function. To generalize the intended target to other relatable targets, this assay endpoint is annotated to the cytokine intended target family, where the subfamily is interleukins.
The levels of cell surface (or secreted, indicated by the prefix "s") biomarker endpoints were measured by ELISA. Overt cytotoxicity to cells in confluent adherent cultures (all systems other than the BT system) was assessed by measuring total protein levels using sulforhodamine B (SRB) staining in parallel cultures at the time of biomarker measurements, indicated as SRB endpoints. For proliferation assays for adherent cell types, individual cell types are cultured at sub-confluence and relative cell numbers quantified by SRB staining at time points optimized for each system (48 h: 3C and CASM3C systems; 72 h: BT and HDF3CGF systems; 96 h: SAg system). SRB was performed by staining cells with 0.1% SRB after fixation with 10% TCA and reading wells at 560 nm.Viability and proliferation of PBMC (T cells) was quantified by Alamar Blue reduction for the SAg and BT systems. For PBMC viability (referred to as PBMC Cytotoxicity within the assay endpoint names), cells were plated (75,000/well in a 96-well plate) and then chemical samples added for 1 h before addition of activators, SEB and TSST-1 (20 ng/mL final concentration each). Cells were incubated for 90 h. Then, Alamar Blue (20 uL/well) (Invitrogen, Cat DAL1100) was added for 6 h, and the plates were read with a fluorescence microplate reader at 546/580 nm (excitation/emission). For PBMC proliferation, cells were plated and activated as above but incubated for only 16 h prior to addition of Alamar Blue. Plates were read after 6 h.

outcome, inactive:
CN(C)CCC(c1ccc(Cl)cc1)c1ccccn1 (centres undefined), COc1cc(CNC(=O)CCCC/C=C/C(C)C)ccc1O, CCCCC(CC)COC(=O)C=Cc1ccc(OC)cc1 (centres undefined), CCC[Si](OC(C)=O)(OC(C)=O)OC(C)=O, COC(=O)/C=C\C(=O)OC, CC[N+](CC)(CC(=O)Nc1c(C)cccc1C)Cc1ccccc1 (tested in a mixture with another compound), C1CN(CCOCCN2CCOCC2)CCO1, COc1ccc(C(=O)c2ccccc2O)c(O)c1, CCCCCCC(O)CCCCCCCCCCC(=O)OC (centres undefined), CC(C)C1OCCN1CCOC(=O)NCCCCCCNC(=O)OCCN1CCOC1C(C)C (centres undefined), CCCCCCCCCC/C=C/C1CC(=O)OC1=O (centres undefined), CCC(C)=NO, Cc1cc(-n2nc3ccc(Cl)cc3n2)c(O)c(C(C)(C)C)c1, CN(C)Cc1cc(C(C)(C)C)c(O)c(C(C)(C)C)c1, Oc1cccc2ccccc12, CC(C)CC(=O)CC(C)CC(C)C (centres undefined), OC(C(F)(F)F)(C(F)(F)F)C(O)(C(F)(F)F)C(F)(F)F, Sc1nc2ccccc2s1, Cc1c(C(N)=O)cc([N+](=O)[O-])cc1[N+](=O)[O-], Cc1cccnc1

AC50, active:
CCCCC(CC)COC(=O)C=Cc1ccc(OC)cc1 (centres undefined) 12.9 µM, COc1ccccc1Oc1c(NS(=O)(=O)c2ccc(C(C)(C)C)cc2)nc(-c2ncccn2)nc1OCCO 20 µM and 9.01 µM, CCCCCCCCCCC1CO1 (centres undefined) 37.5 µM, C1CN(CCOCCN2CCOCC2)CCO1 4.01 µM, CN(C)c1ccc(C(c2ccccc2)c2ccc(N(C)C)cc2)cc1 15.2 µM, O=C(C(=O)c1ccccc1)c1ccccc1 0.0917 µM, CC[N+](CC)(CC(=O)Nc1c(C)cccc1C)Cc1ccccc1 0.182 µM, CCCCCCCCCCCCCCCCCC[N+](C)(C)C 7.3 µM, O=[N+]([O-])c1cc(S(=O)(=O)Nc2ccccc2)ccc1Nc1ccccc1 22.7 µM and 20 µM
